Results from PubChem BioAssay AID1159580 (chemical genetic matrix, 2015).
“And” between values parts separate entries of the source, which are not always exact repeats. Equal values may be shown once. The whole screen tested about 5,500 compounds, of which about 2,000 (36%) were called active. Roughly 18% stayed inconclusive and do not appear here. Rule as the data show it: active = normalized growth mostly below about 0.91 (no sharp cut-off); inconclusive = no clear call, values can overlap the other calls; inactive = mostly above about 0.92. Some of the results follow.

Test: chemical genetic growth profiling, strain panel (AID 1159580);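 also: tested at 20 µM; growth read once vehicle control cultures reached saturation at 30 °C; 1 = growth at the plate median or of vehicle wells; lower values mean less growth of the strain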
Settings: S. cerevisiae deletion strains, growth OD

Measured: normalized growth

COc1cc(-c2coc3cc(O[C@@H]4O[C@H](CO)[C@@H](O)[C@H](O)[C@H]4O)c(OC)c(O)c3c2=O)cc(O)c1OC
inactive: locus YAL021C, strain ccr4, hits give low values 1.01 | locus YAL026C, strain drs2, hits give low values 1.01 | locus YAL030W, strain snc1, hits give low values 0.988 | locus YBL061C, strain skt5, hits give low values 0.997 | locus YBR009C, strain hhf1, hits give low values 0.986 | locus YBR021W, strain FUR4, hits give low values 1.02 | locus YBR023C, strain chs3, hits give low values 0.989 | locus YBR171W, strain sec66, hits give low values 0.99 | locus YBR229C, strain ROT2, hits give low values 0.994 | locus YBR231C, strain swc5, hits give low values 0.983 | locus YBR279W, strain paf1, hits give low values 1 | locus YCL011C, strain gbp2, hits give low values 0.999 | locus YCL016C, strain dcc1, hits give low values 0.996 | locus YCL029C, strain bik1, hits give low values 1.01 | locus YCL061C, strain MRC1, hits give low values 0.994 | locus YCL069W, strain vba3, hits give low values 1.01 | locus YCR088W, strain abp1, hits give low values 0.997 | locus YDL005C, strain med2, hits give low values 0.98 | locus YDL035C, strain GPR1, hits give low values 1.04 | locus YDL040C, strain nat1, hits give low values 0.994 | locus YDL074C, strain BRE1, hits give low values 1.08 | locus YDL101C, strain DUN1, hits give low values 0.987 | locus YDL185W, strain tfp1, hits give low values 0.997 | locus YDL192W, strain arf1, hits give low values 1.02 | locus YDR001C, strain nth1, hits give low values 1.01 | locus YDR069C, strain doa4, hits give low values 0.986 | locus YDR101C, strain arx1, hits give low values 1.03 | locus YDR137W, strain rgp1, hits give low values 1.02 | locus YDR150W, strain NUM1, hits give low values 1.02 | locus YDR159W, strain sac3, hits give low values 0.973 | locus YDR162C, strain NBP2, hits give low values 1.03 | locus YDR195W, strain ref2 0.939 | locus YDR297W, strain sur2, hits give low values 1.01 | locus YDR318W, strain mcm21, hits give low values 1.02 | locus YDR334W, strain swr1, hits give low values 0.997 | locus YDR335W, strain msn5, hits give low values 1 | locus YDR388W, hits give low values 1 | locus YDR392W, strain spt3, hits give low values 0.874 | locus YDR502C, strain sam2, hits give low values 1 | locus YEL003W, strain gim4, hits give low values 0.982 | locus YEL037C, strain rad23, hits give low values 1.01 | locus YEL061C, strain CIN8 (second series), hits give low values 1 | locus YEL061C, strain CIN8, hits give low values 1 | locus YER015W, strain faa2, hits give low values 1 | locus YER016W, strain bim1, hits give low values 0.996 | locus YER110C, hits give low values 0.996 | locus YER111C, strain swi4, hits give low values 1 | locus YER155C, strain BEM2 (second series), hits give low values 0.928 | locus YER155C, strain BEM2, hits give low values 0.991 | locus YER167W, strain BCK2, hits give low values 0.993 | locus YFR010W, strain ubp6, hits give low values 0.999 | locus YGL078C, strain dbp3, hits give low values 0.988 | locus YGL086W, strain mad1, hits give low values 1 | locus YGL167C, strain pmr1, hits give low values 0.996 | locus YGL173C, strain kem1, hits give low values 1 | locus YGL227W, strain vid30, hits give low values 0.995 | locus YGL240W, strain doc1, hits give low values 0.961 | locus YGL248W, strain PDE1, hits give low values 0.982 | locus YGL253W, strain hxk2, hits give low values 1.02 | locus YGR135W, strain pre9, hits give low values 0.97 | locus YGR252W, strain gcn5, hits give low values 0.997 | locus YHR013C, strain ard1, hits give low values 0.979 | locus YHR027C, strain rpn1, hits give low values 0.995 | locus YHR030C, strain SLT2, hits give low values 1.01 | locus YHR079C, strain IRE1 (second series), hits give low values 1 | locus YHR079C, strain IRE1, hits give low values 1.01 | locus YHR094C, strain hxt1, hits give low values 0.993 | locus YHR129C, strain ARP1, hits give low values 0.999 | locus YHR142W, strain chs7, hits give low values 1.02 | locus YHR200W, strain rpn10, hits give low values 1 | locus YIL066C, strain RNR3, hits give low values 1 | locus YIL073C, strain SPO22, hits give low values 1.05 | locus YIL125W, strain kgd1, hits give low values 0.997 | locus YIR030C, strain dcg1, hits give low values 0.994 | locus YJL092W, strain hpr5, hits give low values 1 | locus YJL095W, strain BCK1 (second series), hits give low values 1 | locus YJL095W, strain BCK1, hits give low values 1.02 and 1.01 | locus YJL115W, strain asf1, hits give low values 0.993 | locus YJL129C, strain trk1, hits give low values 1 | locus YJL134W, strain LCB3, hits give low values 0.992 | locus YJL154C, strain vps35, hits give low values 0.997 | locus YJL164C, strain tpk1, hits give low values 1 | locus YJL166W, strain qcr8, hits give low values 0.991 | locus YJL168C, strain set2, hits give low values 0.995 | locus YJL187C, strain SWE1 (second series), hits give low values 0.991 | locus YJR043C, strain POL32, hits give low values 1.05
